# This is one part of a sample in which hits are shown more often than they occur.
# GIRK2 activator: Activates human GIRK2-containing potassium channels. HEK293 GIRK2/NPY4 cells, thallium flux fluorescence. 34,000 tested, under 10 active. AID 1259324. P48051. activation (% efficacy), % for hits at 37.5 µM;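 active means primary screen hit, no activity in plain HEK293 cells, and in GIRK2-only cells above 5% efficacy rising with concentration; inactive means the rest, including fluorescent compounds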;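 further: efficacy is normalized control-subtracted fluorescence 15 s after thallium addition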
# GluA2 TARP mod: modulators of AMPA receptor GluA2-stargazin complexes; O88602+P19491; AID 1259245; calls only at 30 µM; 3.5% of 40,000 active; HEK293 GluA2+stargazin, membrane potential dye (FDSS), glutamate EC50; hits were called plate by plate, in both directions;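 active means any of four per-well response measures lying three or more SD from its plate-wide compound average, in either direction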
# Target sequence (O88602 whole entry, looked up): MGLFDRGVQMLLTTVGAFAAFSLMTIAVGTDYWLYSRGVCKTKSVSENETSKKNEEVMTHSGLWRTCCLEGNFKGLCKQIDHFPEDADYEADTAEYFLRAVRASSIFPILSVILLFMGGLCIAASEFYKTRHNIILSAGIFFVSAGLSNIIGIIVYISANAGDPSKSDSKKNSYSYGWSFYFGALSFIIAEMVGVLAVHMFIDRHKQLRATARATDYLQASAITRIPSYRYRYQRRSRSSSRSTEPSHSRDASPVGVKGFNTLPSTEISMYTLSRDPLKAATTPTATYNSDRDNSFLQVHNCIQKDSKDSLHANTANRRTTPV
# Target sequence (P19491 whole entry, looked up): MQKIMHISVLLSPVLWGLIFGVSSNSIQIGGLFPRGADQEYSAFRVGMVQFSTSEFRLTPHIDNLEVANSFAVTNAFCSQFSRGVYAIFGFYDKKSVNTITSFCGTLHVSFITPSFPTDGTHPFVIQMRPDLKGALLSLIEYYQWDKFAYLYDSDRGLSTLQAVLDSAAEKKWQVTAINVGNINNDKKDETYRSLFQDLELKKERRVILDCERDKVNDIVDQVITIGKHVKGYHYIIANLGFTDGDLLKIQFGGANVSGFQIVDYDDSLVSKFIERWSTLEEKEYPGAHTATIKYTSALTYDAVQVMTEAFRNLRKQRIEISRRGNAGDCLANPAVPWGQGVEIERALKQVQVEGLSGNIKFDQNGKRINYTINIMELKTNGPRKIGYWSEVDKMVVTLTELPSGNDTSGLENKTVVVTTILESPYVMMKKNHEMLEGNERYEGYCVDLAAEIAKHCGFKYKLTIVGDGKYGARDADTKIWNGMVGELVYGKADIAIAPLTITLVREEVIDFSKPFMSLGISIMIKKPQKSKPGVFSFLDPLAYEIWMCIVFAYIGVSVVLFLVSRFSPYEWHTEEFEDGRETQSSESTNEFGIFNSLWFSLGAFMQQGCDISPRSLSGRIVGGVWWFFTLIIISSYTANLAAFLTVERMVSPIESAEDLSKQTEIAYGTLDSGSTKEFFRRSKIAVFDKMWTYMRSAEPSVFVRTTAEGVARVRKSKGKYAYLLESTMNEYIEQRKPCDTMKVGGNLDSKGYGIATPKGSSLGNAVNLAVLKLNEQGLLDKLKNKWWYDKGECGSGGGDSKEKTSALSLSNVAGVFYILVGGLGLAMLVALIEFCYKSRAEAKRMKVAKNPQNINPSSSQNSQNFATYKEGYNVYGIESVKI
# Calls only; . = inactive; / = no result given; + = active, no number; ! = a repeat was not active.
SMILES,GIRK2 activator,GluA2 TARP mod
Cc1ccc(S(=O)(=O)N2CCCc3ccc(NS(=O)(=O)c4ccccc4)cc32)cc1,.,+
CCN1CCN(C(=O)CCn2c(=S)[nH]c3ccccc3c2=O)CC1,/,.
O=S(=O)(NCCOc1ccc(-c2ccc(F)cc2)nn1)c1ccc(Br)cc1,.,+
O=C(CC(NCCc1ccccc1)C(=O)O)Nc1ccc(F)cc1F (stereo not given),/,.
CCN(CC)CCCN1C(=O)C(=O)C(=C(O)c2ccc(OC)c(C)c2)C1c1ccccn1 (stereo not given),.,/
CCOC(=O)c1ccc(S(=O)(=O)N2CCN(c3ccc4nnc(CC)n4n3)CC2)cc1,.,.
COc1ccc(CCNC(=O)C2COCC(=O)N2Cc2ccccc2)cc1OC (stereo not given),.,.
COc1cc(/C=C2\SC(=S)N(c3cccc(C)c3C)C2=O)cc(OC)c1OC,/,+
COc1ccccc1NC(=O)c1ccc(=O)n(Cc2cccc([N+](=O)[O-])c2)c1,.,.
COc1ccc(CCS(=O)(=O)NCC2CCN(Cc3cccs3)CC2)cc1,.,/
CC(Oc1ccccc1F)C(=O)N1CCN(c2ccc3nnc(-c4ccco4)n3n2)CC1 (stereo not given),.,+
COc1ccc(S(=O)(=O)CCC(=O)Nc2nc3cc(OC)c(OC)cc3s2)cc1,.,.
CCc1ccc(S(=O)(=O)Nc2ccc3c(c2)N(C(=O)C(C)(C)C)CC3)s1,.,+
COc1ccc(NC(=O)CCc2csc(NC(=O)c3ccc(F)cc3)n2)cc1Cl,.,.
O=C1CC(c2nc3ccccc3n2Cc2ccccc2F)CN1Cc1ccccc1 (stereo not given),/,+
C=CCCC(=O)NCC#CCN1CCc2ccccc2C1,.,.
COc1ccc(CNC(=O)/C(C#N)=C/N2CCN(Cc3ccc4c(c3)OCO4)CC2)cc1,.,+
Cc1ccc(-c2ccc(SCC(=O)NC3CCCCC3)nn2)c(C)c1,.,+
NC(=O)c1ccc(NC(=O)Cc2csc(NC(=O)c3ccc(=O)[nH]c3)n2)cc1,.,.
CC(=O)c1ccc(N2CCN(C(=O)c3ccc(Cn4c(=O)[nH]c5ccccc5c4=O)cc3)CC2)cc1,.,.
COc1cc(NC(=O)c2ccc([N+](=O)[O-])cc2Cl)ccc1N1CCCC1=O,.,.
COc1ccc(-c2ccc(C)c(NC(=O)c3ccccc3OC)c2)nn1,.,+
COc1ccccc1N1CCN(C(CNS(=O)(=O)c2ccc(F)cc2)c2cccnc2)CC1 (stereo not given),/,.
COc1ccc(S(=O)(=O)N2CCC(C(=O)Nc3nc(-c4cc(C)ccc4C)cs3)CC2)cc1,.,.
CCOc1ccc2ccccc2c1C(=O)NCc1nc(C)no1,.,/
SMILES,GIRK2 activator,GluA2 TARP mod
O=C(C1CC1)N1CCc2ccc(NC(=O)C3(c4ccccc4)CCOCC3)cc21,.,.
Cc1cc([N+](=O)[O-])ccc1NC(=O)c1ccc(=O)n(Cc2ccc(F)cc2)c1,.,.
COc1ccc(CCS(=O)(=O)NCC2CCN(Cc3ccccc3)CC2)cc1,.,+
Cc1ccc(C)c(N2CCN(C(=O)c3ccc(Cn4c(=O)[nH]c5ccccc5c4=O)cc3)CC2)c1,.,+
Clc1ccc(-c2ccc(SCc3ccncc3)nn2)cc1,/,.
COc1ccccc1OCC(=O)NCC1CCN(Cc2ccco2)CC1,.,/
COc1ccc(-c2ccc(=O)n(CCNS(=O)(=O)c3ccc(OC)cc3OC)n2)cc1,/,.
CN(C)CCN(C(=O)CCCS(=O)(=O)c1ccc(F)cc1)c1nc2ccccc2s1,/,.
COc1ccccc1CNC(=O)CCc1csc(NC(=O)c2ccc(F)cc2)n1,.,.
COc1ccc(/C=C/C(=O)NCCN2CCn3cc(OC)c(=O)cc3C2=O)cc1OC,.,.
CC1(C)Cc2cccc(OCCCS(=O)(=O)NC3CC3)c2O1,.,/
CCN(CC)CCn1c(SCC#N)nc2cc(C(=O)OC)ccc2c1=O,.,+!
CC(C)N(CC#CCNS(=O)(=O)c1ccc2ccccc2c1)C(C)C,/,+
COCCCn1c(N)c(S(=O)(=O)c2cccc(Cl)c2)c2nc3ccccc3nc21,.,.
CCOCCn1c(-n2nc(C)cc2C)nc2c1c(=O)n(Cc1ccc(F)cc1)c(=O)n2C,.,.
O=S(=O)(NCC(O)(c1ccco1)C1CC1)c1ccc2c(c1)OCCO2 (stereo not given),.,.
CCc1nnc(NC(=O)c2nnn(-c3ccccc3)c2C)s1,.,.
COc1ccc(N(Cc2cccc(C)c2)S(=O)(=O)c2ccc3nncn3c2)cc1,.,+
CCCOc1ccc(S(=O)(=O)NCC2CCN(C3CCCC3)CC2)cc1,.,+
COC(=O)C1=C(C)NC(=O)NC1c1ccccc1OCc1ccccc1 (stereo not given),/,.
COc1ccc(NC(=O)c2ccc(S(=O)(=O)N(C)C3CCCCC3)cc2)cc1,/,.
CCCc1ccc(S(=O)(=O)NCC2CCN(C3CCCC3)CC2)cc1,/,+
COc1ccc(NC(=O)Cn2nc(SC)c(S(=O)(=O)c3ccccc3)c2N)c(OC)c1,/,+
COc1ccc(C2NC(=O)NC(C)=C2C(=O)OCc2ccccc2)c(OC)c1 (stereo not given),/,+
O=C(Cn1c(=O)n(C2CC2)c(=O)c2nscc21)Nc1ccc(F)c(Cl)c1,.,+
SMILES,GIRK2 activator,GluA2 TARP mod
COc1cccc(NC(=O)Nc2ccc(N3CCCS3(=O)=O)cc2)c1,.,.
O=C(NCCc1ccc(Cl)cc1)C(=O)Nc1cccc([N+](=O)[O-])c1,.,.
Cc1nnsc1C(=O)N1CCC(CNC(=O)c2ccc3nsnc3c2)CC1,.,.
CCC(=O)Nc1ccc(SCC(=O)Nc2ccc(OC)c(OC)c2)nn1,.,/
O=C(Oc1ccccc1OC(=O)N1CCOCC1)N1CCOCC1,/,+
O=C(/C=C/c1ccc2c(c1)OCO2)Nc1ccc2c(c1)N(C(=O)C1CC1)CC2,.,+
CCOC(=O)c1c(NC(=O)C2CCN(S(=O)(=O)c3ccc(OC)cc3)CC2)sc2c1CCC2,/,.
CN(C)CCNC(=O)C(=O)Nc1ccc([N+](=O)[O-])cc1,/,.
COCCNC(=O)c1sc2c(cnc3ccc(OC)cc32)c1-c1ccccc1,.,.
Cc1n[nH]c(C)c1S(=O)(=O)N1CCN(c2ccc3nnc(C4CC4)n3n2)CC1,.,+
O=C(Cn1cc(-c2ccccc2)c(N2CCOCC2)n1)NCc1ccccc1,.,.
CC(C)C(=O)NCCCn1nc(-c2ccco2)ccc1=O,.,.
COc1ccc(Br)c(C(=O)Nc2cccc(-c3cnc4n3CCC4)c2)c1,.,.
COc1ccc(OC)c(S(=O)(=O)NCC(c2cccn2C)N2CCOCC2)c1 (stereo not given),.,.
Cc1cc(-c2nnc(NC(=O)C3(c4ccccc4)CCOCC3)o2)nn1C(C)C,.,.
CCC(=O)Nc1ccc2c(c1)CC(=O)N2C,/,.
COc1coc(C(=O)Nc2nc3ccc([N+](=O)[O-])cc3s2)cc1=O,.,+
CC(C)Cn1c(SCC#N)nc2cc(C(=O)NC(C)C)ccc2c1=O,/,.
CC(Oc1ccccc1F)C(=O)NCCCn1nc(-c2ccco2)ccc1=O (stereo not given),.,+

# Assay outcomes as filed in PubChem BioAssay.
